Data published in PubChem BioAssay (Tox21).
Results filed as inconclusive are left out. Calls of active or inactive are those of the source. Unless noted, calls follow the shape of the dose curve; as a rule, active = well fitted curve in the direction sought with a large enough effect in the repeat runs; inconclusive = weak or mixed curves; inactive = no such curve, though single readings can be large; an effect the other way counts as inactive or inconclusive.

Tests used:
[1] = biological target: Nuclear receptor subfamily 1 group I member 3 (Homo sapiens) (UniProt Q14994); assay: qHTS assay to identify small molecule agonists of the constitutive androstane receptor (CAR) signaling pathway (AID 1224839); also: nearly all actives have a fitted effect of over 15% in size; also: potency is read from the fitted curve at half-maximal effect;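 as to activation: HepG2 cells stably carrying human CAR and a CYP2B6 luciferase reporter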
Method in brief: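 Using human hepatoma HepG2 cells engineered with hCAR and a CYP2B6-2.2kb reporter, 15-concentration compound series were incubated 24 h alongside PK11195 at 0.75 uM final, with luminescence quantified afterwards.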

[2] = qHTS assay to identify small molecule agonists of the estrogen related receptor signaling pathway with the pleiotropic PPARgamma coactivator (PGC) from Tox21 10K library (AID 1224842); also: nearly all actives have a fitted effect of over 15% in size
Method in brief: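 Luminescence from One-Glo (30 min, room temperature) measured after PGC/ERR cells had 18 h at 37 C with pinned compound (23 nL in DMSO). Cells had been seeded at 2,000 per well and pre-incubated 6 h.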

[3] = qHTS assay to identify small molecule agonists of H2AX - cell viability counter screen (AID 1224847; calls by dose curve; also: nearly all actives have a fitted effect of over 30% in size; also: potency is read from the fitted curve at half-maximal effect;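 as to activity change, negative = cytotoxicity: wild-type CHO-K1 cells; top concentration of the series differs between compounds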)
Method in brief: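 After overnight plating of 1000 CHO-K1 cells per well, a 15-concentration compound series was applied for 3 hr at 37C. Luminescence from CellTiter-Glo, read following 30 min at room temperature, reflected cell viability.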

[4] = qHTS assay to identify small molecule antagonists of the estrogen related receptor (ERR) signaling pathway from Tox21 library (AID 1224848); also: nearly all actives have a fitted effect of over 50% in size; also: potency is read from the fitted curve at half-maximal effect
Method in brief: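 ERR cell line, 2,000 cells/well. 6 h settle, then compound (DMSO) added; 18 h at 37 C; ONE-Glo luminescence after 30 min RT.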

[5] = qHTS assay to identify small molecule agonists of the estrogen related receptor (ERR) signaling pathway from Tox21 library (AID 1224849; calls by dose curve; also: nearly all actives have a fitted effect of over 15% in size); settings: ERR reporter cell line, ONE-Glo luciferase, 18 h; at 92.4 µM (top of the series) unless noted
Method in brief: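 Luminescent agonist read-out (One-Glo, 30-minute room-temperature incubation) following 18-hour compound treatment at 37 C of the ERR cell line, which had been plated 6 hours before dosing.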

[6] = qHTS RealTime-Glo MT Cell Viability Assay in HepG2 cells - 24 hour (AID 1224867); also: nearly all actives have a fitted effect of over 50% in size; also: potency is read from the fitted curve at half-maximal effect
Method in brief: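 Compound treatment began 5 h after plating HepG2 cells (600/well) with NanoLuc luciferase and prosubstrate. Plates stayed at 37 C for 40 h; luminescence was captured at six time points, 0 h through 40 h.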

[7] = qHTS RealTime-Glo MT Cell Viability Assay in HEK293 cells - 32 hour (AID 1224868); also: nearly all actives have a fitted effect of over 50% in size; also: potency is read from the fitted curve at half-maximal effect; as to activity change, negative = cytotoxic: top concentration of the series differs between compounds
Method in brief: (§1)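 Quantitative high-throughput screen of the Tox21 10K library in HEK293: cells and RealTime-Glo reagents plated together, compound added at 5 h, luminescence monitored through 40 h at 37 C.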

[8] = A CellTox Green Cytotoxicity Assay to monitor cytotoxicity in HEK293 cells - 0 hour (AID 1224869); also: nearly all actives have a fitted effect of over 50% in size
Method in brief: (§2)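 Fluorescence from a DNA-binding dye excluded by viable cells was measured repeatedly in the same HEK293 wells (600 cells/well) during continuous compound exposure at 37 C. Each assay gives one read point: 0, 8, 16, 24, 32 or 40 h.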

[9] = qHTS RealTime-Glo MT Cell Viability Assay in HepG2 cells - 40 hour (AID 1224870); also: nearly all actives have a fitted effect of over 50% in size; also: potency is read from the fitted curve at half-maximal effect
Method in brief: (§3)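 Real-time viability: cells seeded at 600 per well together with NanoLuc and cell-permeant prosubstrate, compounds added after 5 h incubation. Luminescence tracked at 0, 8, 16, 24, 32 and 40 h of exposure.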

[10] = A CellTox Green Cytotoxicity Assay to monitor cytotoxicity in HEK293 cells - 40 hour (AID 1224871); also: nearly all actives have a fitted effect of over 45% in size; also: potency is read from the fitted curve at half-maximal effect
Method in brief: as §2

[11] = qHTS RealTime-Glo MT Cell Viability Assay in HEK293 cells - 16 hour (AID 1224872); also: nearly all actives have a fitted effect of over 50% in size; also: potency is read from the fitted curve at half-maximal effect; as to activity change, negative = cytotoxicity: top concentration of the series differs between compounds
Method in brief: as §1

[12] = qHTS RealTime-Glo MT Cell Viability Assay in HepG2 cells - 8 hour (AID 1224873); also: nearly all actives have a fitted effect of over 55% in size; also: potency is read from the fitted curve at half-maximal effect
Method in brief: as §3

[13] = qHTS assay to identify small molecule antagonists of the estrogen related receptor signaling pathway with the pleiotropic PPARgamma coactivator (PGC) from Tox21 10K library (AID 1224841; call rule not given here; also: potency is read from the fitted curve at half-maximal effect)
Method in brief: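 Luminescence (One-Glo, 30 min at room temperature) after 18 h compound treatment at 37 C of PGC/ERR reporter cells plated at 2,000 cells/well and settled 6 h beforehand.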

[14] = qHTS assay to identify small molecule agonists of the hypoxia (HIF-1) signaling pathway (AID 1224846; active = well fitted activation curve with a large enough effect in the signal ratio in the repeat runs, not every such curve was filed as active; the % refers to the signal ratio; also: potency is read from the fitted curve at half-maximal effect)
Method in brief: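 Compounds added to ME-180 cells carrying hypoxia-response-element beta-lactamase reporter (0.5% dialyzed FBS, 5 h preplating), 17 h at 37C; agonist activity detected by CCF4-AM B/G FRET read-out.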

[15] = qHTS RealTime-Glo MT Cell Viability Assay in HEK293 cells - 40 hour (AID 1224874); settings: RealTime-Glo luminescence; max response: hits give low values; also: nearly all actives have a fitted effect of over 50% in size; also: potency is read from the fitted curve at half-maximal effect
Method in brief: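 Luminescence, which tracks viable cell number through reduction of the prosubstrate to a NanoLuc substrate, was read over continuous 37 C culture. Cells (600/well) were premixed with reagent and rested 5 h before 23 nL of compound in DMSO was pinned.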

[16] = qHTS assay to identify small molecule antagonists of the estrogen related receptor signaling pathway with the pleiotropic PPARgamma coactivator (PGC) from Tox21 10K library - cell viability counter screen (AID 1224840; active = well fitted cell-killing curve with a large enough effect in the repeat runs, not every such curve was filed as active; also: nearly all actives have a fitted effect of over 40% in size)
Method in brief: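 Counter-screen for cytotoxicity: after 17.5 h compound exposure at 37 C, CellTiter-Fluor reagent added to PGC/ERR cells for 30 min and fluorescence read. Cells were seeded at 2,000 per well 6 h before dosing.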

[17] = biological target: Thyrotropin receptor (Homo sapiens) (UniProt P16473); assay: qHTS assay to identify small molecule agonists of the thyroid stimulating hormone receptor (TSHR) signaling pathway (AID 1224843; calls by dose curve; also: nearly all actives have a fitted effect of over 45% in size)
Method in brief: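 A cell-based cAMP HTRF format was run in TSHR-transfected HEK293 cells, 800 per well. Treatment: 30 min, room temperature. Detection: 1 h with labelled cAMP and anti-cAMP cryptate. Concentration-response over 15 points, three replicates.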

[18] = qHTS assay to identify small molecule agonists of the hypoxia (HIF-1) signaling pathway - cell viability counter screen (AID 1224844; calls by dose curve; also: nearly all actives have a fitted effect of over 50% in size; also: potency is read from the fitted curve at half-maximal effect)
Method in brief: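 Cytotoxicity measured by CellTiter-Glo ATP luminescence in the wells also read for beta-lactamase signal. Cells were HRE-bla ME-180 (2,000/well, 0.5% dialyzed FBS), exposed to compounds for 17 h at 37C.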

[19] = qHTS assay to identify small molecule agonists of H2AX (AID 1224845; active = well fitted activation curve with a large enough effect in the signal ratio in the repeat runs, not every such curve was filed as active; the % refers to the signal ratio; also: potency is read from the fitted curve at half-maximal effect)
Method in brief: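 Phospho-H2AX Ser139 measured by HTRF (ex 320 nm; em 665 and 620 nm) after 24 hr antibody incubation. Compounds, 15 concentrations, 0.76% DMSO, were applied to CHO-K1 cells for 3hr at 37C before lysis.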
% is scaled to controls: 0 for no effect and ±100 for the full control effect.

Chain of Nuclear receptor subfamily 1 group I member 3 (Homo sapiens) (Q14994 whole entry, looked up): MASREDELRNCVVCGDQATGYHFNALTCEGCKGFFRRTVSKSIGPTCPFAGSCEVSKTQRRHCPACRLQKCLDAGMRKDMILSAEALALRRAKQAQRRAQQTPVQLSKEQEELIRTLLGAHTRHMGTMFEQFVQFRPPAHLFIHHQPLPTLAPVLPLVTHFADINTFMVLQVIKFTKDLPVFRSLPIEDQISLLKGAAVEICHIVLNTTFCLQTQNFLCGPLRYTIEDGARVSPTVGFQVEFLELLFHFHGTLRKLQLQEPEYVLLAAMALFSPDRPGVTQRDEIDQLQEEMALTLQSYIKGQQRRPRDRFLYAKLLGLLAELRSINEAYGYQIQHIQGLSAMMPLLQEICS
Chain of Thyrotropin receptor (Homo sapiens) (P16473 whole entry, looked up): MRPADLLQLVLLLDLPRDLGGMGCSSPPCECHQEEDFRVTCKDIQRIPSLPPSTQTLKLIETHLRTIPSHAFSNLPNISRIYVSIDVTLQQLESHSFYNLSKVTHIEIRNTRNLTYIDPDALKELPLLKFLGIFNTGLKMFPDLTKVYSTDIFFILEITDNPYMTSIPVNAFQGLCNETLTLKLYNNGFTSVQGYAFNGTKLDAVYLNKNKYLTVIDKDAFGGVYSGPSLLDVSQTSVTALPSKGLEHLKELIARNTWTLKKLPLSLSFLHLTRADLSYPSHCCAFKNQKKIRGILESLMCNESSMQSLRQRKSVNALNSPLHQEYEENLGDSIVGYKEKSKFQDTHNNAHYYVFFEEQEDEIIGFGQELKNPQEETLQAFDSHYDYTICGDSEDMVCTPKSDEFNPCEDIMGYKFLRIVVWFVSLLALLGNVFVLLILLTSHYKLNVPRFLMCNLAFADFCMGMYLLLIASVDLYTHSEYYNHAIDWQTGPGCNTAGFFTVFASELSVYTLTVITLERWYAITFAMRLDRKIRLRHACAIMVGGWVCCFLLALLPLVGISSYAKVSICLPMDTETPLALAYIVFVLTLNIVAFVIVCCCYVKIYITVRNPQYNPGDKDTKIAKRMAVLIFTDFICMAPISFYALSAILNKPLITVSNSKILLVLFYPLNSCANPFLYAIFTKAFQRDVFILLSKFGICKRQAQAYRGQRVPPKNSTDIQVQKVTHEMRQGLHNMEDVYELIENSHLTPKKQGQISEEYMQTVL

CCCCCN=C(N)N/N=C/c1c[nH]c2ccc(OC)cc12
active: Potency [3] 49.2 µM | Potency [4] 15 µM | Potency [6] 6.01 µM | Potency [7] 4.25 µM | Potency [9] 5.35 µM | Potency [10] 6.74 µM | Potency [11] 4.77 µM | Potency [12] 10.7 µM
inactive: Potency [1] | Potency [2] | activity change, positive = activation [5] -70.2% [at 42.5 µM] | Potency [8]

CCCC(=O)c1cc(O)c(O)cc1O
active: Potency [13] 61.1 µM
inactive: Potency [1] | Potency [14] | Potency [6] | Potency [7] | Potency [8] | Potency [9] | Potency [10] | Potency [11] | Potency [12] | max response [15] 1.65%

CN1CCN(C)CC1
inactive: Potency [16] | Potency [17] | Potency [18] | Potency [19] | Potency [14] | Potency [3] | Potency [6] | Potency [7] | Potency [8] | Potency [9] | Potency [10] | Potency [11] | max response [15] 7.77%

Cc1cc(F)ccc1-c1cc(N2CC[C@@H](O)[C@H]2CO)ncc1N(C)C(=O)C(C)(C)c1cc(C(F)(F)F)cc(C(F)(F)F)c1
active: Potency [19] 39.5 µM | Potency [3] 70.2 µM | Potency [6] 38.3 µM | Potency [7] 17.1 µM | Potency [9] 43 µM | Potency [10] 43 µM | Potency [11] 30.4 µM | Potency [12] 38.3 µM | Potency [15] 17.1 µM
inactive: Potency [1] | Potency [17] | Potency [8]

CN1CCN(CCCN2c3ccccc3Sc3ccc(Cl)cc32)CC1
inactive: Potency [1] | Potency [17] | Potency [8] | Potency [12]
active: Potency [18] 21.3 µM | Potency [6] 21.3 µM

c1ccc(-c2ccccc2-c2ccccc2)cc1
inactive: Potency [6] | Potency [7] | Potency [8] | Potency [9] | Potency [10] | Potency [11] | Potency [12] | max response [15] -10.2%
active: Potency [1] 27.3 µM

CCN(CC)c1ccc(C=O)cc1
inactive: Potency [16] | Potency [17] | Potency [18] | Potency [19] | Potency [14] | Potency [3] | Potency [6] | Potency [8] | Potency [9] | Potency [10] | Potency [12]

CC1(C)[C@H](C(=O)OCc2cccc(Oc3ccccc3)c2)[C@@H]1C=C(Cl)Cl
inactive: Potency [1] | Potency [17] | Potency [18] | Potency [14] | Potency [3] | Potency [6] | Potency [7] | Potency [8] | Potency [9] | Potency [10] | Potency [11] | Potency [12]

NCc1cccc(C2CCN(C(=O)c3ccc(C#Cc4ccccc4F)o3)CC2)c1
active: Potency [18] 54.9 µM | Potency [3] 56.6 µM | Potency [6] 54.9 µM | Potency [10] 54.9 µM | Potency [11] 49 µM | Potency [12] 49 µM
inactive: Potency [1] | Potency [8]

O=c1[nH]cccc1O
active: Potency [4] 19.3 µM
inactive: Potency [1] | Potency [13] | Potency [2] | Potency [18] | Potency [19] | Potency [14] | Potency [3] | activity change, positive = activation [5] -37% | Potency [6] | Potency [7] | Potency [8] | Potency [9] | Potency [10] | Potency [11] | Potency [12] | max response [15] -23.7%

Cc1c[nH]c(=O)[nH]c1=O
inactive: Potency [16] | Potency [13] | Potency [2] | Potency [17] | Potency [18] | Potency [19] | Potency [14] | Potency [3] | Potency [4] | activity change, positive = activation [5] 0.0206% | Potency [6] | Potency [7] | Potency [8] | Potency [9] | Potency [10] | Potency [11] | Potency [12] | max response [15] 10.6%

O=C(NCc1ncc(C(F)(F)F)cc1Cl)c1c(Cl)cccc1Cl
active: Potency [14] 15.5 µM | Potency [7] 21.9 µM | Potency [15] 19.5 µM
inactive: Potency [1] | Potency [18] | Potency [19] | Potency [3] | Potency [6] | Potency [8] | Potency [9]

CCN(CC)c1ccc(C=O)c(O)c1
inactive: Potency [16] | Potency [2] | Potency [17] | Potency [18] | Potency [14] | Potency [3] | activity change, positive = activation [5] -16.4% | Potency [6] | Potency [7] | Potency [8] | Potency [9] | Potency [10] | Potency [11] | Potency [12] | max response [15] -15%

CC1=CC[C@@H](C(C)(C)O)CC1
inactive: Potency [17] | Potency [18] | Potency [19] | Potency [14] | Potency [3] | Potency [6] | Potency [7] | Potency [8] | Potency [10] | Potency [11] | Potency [12] | max response [15] 4.47%

CC(C)=NNC(N)=S
inactive: Potency [16] | Potency [14] | Potency [3] | Potency [6] | Potency [7] | Potency [8] | Potency [9] | Potency [10] | Potency [11] | Potency [12]

C1=CCCC1
inactive: Potency [16] | Potency [17] | Potency [19] | Potency [14] | Potency [3] | Potency [6] | Potency [9] | Potency [12]

CCCCNc1ccc(NCCCC)c2c1C(=O)c1ccccc1C2=O
inactive: viability change, negative = cytotoxic [16] -1.23% [at 19 µM] | activation [17] -9.62% [at 19 µM] | activity change, negative = cytotoxicity [18] -26.2% [at 15.8 µM] | activation [14] 0.413% [at 15.8 µM] | activity change, negative = cytotoxicity [3] -12.2% [at 31.6 µM] | activity change, negative = cytotoxicity [6] -2.93% [at 15.8 µM] | activity change, negative = cytotoxic [7] 1.33% [at 15.8 µM] | cytotoxicity [8] 1.41% [at 15.8 µM] | activity change, negative = cytotoxic [9] -5.13% [at 15.8 µM] | cytotoxicity increase [10] -1.5% [at 15.8 µM] | activity change, negative = cytotoxicity [11] 9.94% [at 15.8 µM] | viability change, negative = cytotoxic [12] 0.0909% [at 15.8 µM] | max response [15] -1.48%
